# Laboratory results: PubChem BioAssay (NCATS)
# “And” between values parts separate entries of the source, which are not always exact repeats. Equal values may be shown once. Records with an inconclusive call do not appear. The source made the active and inactive calls. Unless noted, the call rests on the fitted dose curve; in most records, active means well fitted curve in the direction sought with a large enough effect; inconclusive means small, poorly fitted or top-dose-only effect, or another doubt; inactive means no such curve, though single readings can be large; an effect the other way counts as inactive or inconclusive.
# How the values were obtained:
# [1] = Primary qHTS for inhibitors of nuclear receptor binding SET domain protein 2 (NSD2) in an isogenic RCH-ACV NSD2 p.E1099K mutant (9B) (AID 1645876); further: nearly all actives have a fitted effect of over 70% in size; further: potency means the concentration at half of the fitted maximal effect
# [2] = Primary qHTS for inhibitors of nuclear receptor binding SET domain protein 2 (NSD2) in an RCH-ACV wild type WT cells (2C) (AID 1645877); further: nearly all actives have a fitted effect of over 70% in size; further: potency means the concentration at half of the fitted maximal effect
# [3] = molecular target: Cytochrome P450 2D6 (Homo sapiens) (UniProt P10635); assay: Cytochrome P450 family 2 subfamily D member 6 (CYP2D6) small molecule antagonists: luciferase biochemical (cell-free) qHTS assay (AID 1645840; active means well fitted curve in the direction sought with a large enough effect in the repeat runs; an effect the other way counts as inactive or inconclusive; further: nearly all actives have a fitted effect of over 55% in size; further: potency means the concentration at half of the fitted maximal effect; on activity change, negative = inhibition: on the % scale 0 is the no-effect control and ±100 the full control effect)
# Sequence of Cytochrome P450 2D6 (Homo sapiens) (P10635 whole entry, looked up): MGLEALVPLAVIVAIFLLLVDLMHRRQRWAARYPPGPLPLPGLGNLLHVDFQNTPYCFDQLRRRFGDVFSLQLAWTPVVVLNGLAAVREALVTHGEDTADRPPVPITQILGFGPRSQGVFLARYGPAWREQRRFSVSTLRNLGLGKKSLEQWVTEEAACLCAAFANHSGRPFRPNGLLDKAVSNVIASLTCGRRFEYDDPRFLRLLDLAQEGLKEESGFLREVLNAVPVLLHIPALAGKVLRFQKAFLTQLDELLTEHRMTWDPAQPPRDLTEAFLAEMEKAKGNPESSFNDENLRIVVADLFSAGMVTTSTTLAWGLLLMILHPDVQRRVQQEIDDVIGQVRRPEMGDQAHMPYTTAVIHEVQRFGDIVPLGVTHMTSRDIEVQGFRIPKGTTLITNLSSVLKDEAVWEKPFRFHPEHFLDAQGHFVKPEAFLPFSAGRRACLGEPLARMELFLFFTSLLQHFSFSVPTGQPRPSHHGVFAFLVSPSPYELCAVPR
# Outline: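 P450-Glo CYP2D6 system: proluciferin substrate converted by enzyme to luciferin, read by luminescence proportional to activity. Enzyme-substrate mix with compound 10 min at room temperature, then NADPH regeneration 1 h before detection reagent.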
# [4] = molecular target: Catechol O-methyltransferase (Homo sapiens) (UniProt P21964); assay: Confirmatory Screen for Target Class Profiling of Small Molecule Inhibitors of Methyltransferases (AID 1745852; calls by dose curve; further: potency means the concentration at half of the fitted maximal effect; on activity change, negative = inhibition: on the % scale 0 is the no-effect control and ±100 the full control effect); settings: MTase-Glo luminescence, SAH detection, recombinant enzyme; measured here: COMT max response; stronger effect = lower value
# Sequence of Catechol O-methyltransferase (Homo sapiens) (P21964 whole entry, looked up): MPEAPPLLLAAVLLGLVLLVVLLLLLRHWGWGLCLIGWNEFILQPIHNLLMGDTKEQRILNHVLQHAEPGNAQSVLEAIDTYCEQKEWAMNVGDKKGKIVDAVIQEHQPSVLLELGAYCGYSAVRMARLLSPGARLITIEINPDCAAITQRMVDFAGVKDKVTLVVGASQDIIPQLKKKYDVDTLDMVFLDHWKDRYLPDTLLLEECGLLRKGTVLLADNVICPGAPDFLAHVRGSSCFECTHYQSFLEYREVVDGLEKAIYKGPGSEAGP
# [5] = molecular target: Guanidinoacetate N-methyltransferase (Homo sapiens) (UniProt Q14353); assay: as above; settings: MTase-Glo luminescence, SAH detection, recombinant enzyme; activity change, negative = inhibition: at 57.3 µM (top of the series) unless noted
# [6] = Primary qHTS for small molecule stabilizers of the endoplasmic reticulum resident proteome: Secreted ER Calcium Modulated Protein (SERCaMP) assay (AID 1508630); further: on the % scale 0 is the no-effect control and ±100 the full control effect
# Outline: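 The SH-SY5Y reporter protocol was run at 3 concentrations up to 38.3 uM (primary) or 11 concentrations (follow-up): 16 h compound, 100 nM thapsigargin for 4 h, then extracellular luciferase luminescence.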
# [7] = molecular target: Cytochrome P450 2C9 (Homo sapiens) (UniProt P11712); assay: Cytochrome P450 family 2 subfamily C member 9 (CYP2C9) small molecule antagonists: luciferase biochemical (cell-free) qHTS assay (AID 1645842; active means well fitted curve in the direction sought with a large enough effect in the repeat runs; an effect the other way counts as inactive or inconclusive; further: nearly all actives have a fitted effect of over 55% in size; further: potency means the concentration at half of the fitted maximal effect; on activity change, negative = inhibition: on the % scale 0 is the no-effect control and ±100 the full control effect)
# Sequence of Cytochrome P450 2C9 (Homo sapiens) (P11712 whole entry, looked up): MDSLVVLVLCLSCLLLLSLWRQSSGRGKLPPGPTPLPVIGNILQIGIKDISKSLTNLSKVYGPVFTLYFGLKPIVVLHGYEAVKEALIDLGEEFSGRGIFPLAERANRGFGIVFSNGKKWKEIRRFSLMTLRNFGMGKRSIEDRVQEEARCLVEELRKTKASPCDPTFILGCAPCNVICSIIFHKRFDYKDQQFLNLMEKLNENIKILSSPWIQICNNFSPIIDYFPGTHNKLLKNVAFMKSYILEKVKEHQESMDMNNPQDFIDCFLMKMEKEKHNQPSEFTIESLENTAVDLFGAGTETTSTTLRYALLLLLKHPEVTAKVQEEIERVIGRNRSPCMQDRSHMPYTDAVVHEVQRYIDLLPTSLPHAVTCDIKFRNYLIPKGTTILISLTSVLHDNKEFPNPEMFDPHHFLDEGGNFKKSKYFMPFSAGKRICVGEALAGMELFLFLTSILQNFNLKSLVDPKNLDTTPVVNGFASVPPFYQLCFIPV
# Outline: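 P450-Glo CYP2C9 system: proluciferin substrate with enzyme in mix containing 0.4% BSA, 10 min at room temperature, then NADPH regeneration solution added and incubated 1 h at 37C. Detection reagent stopped reaction; luminescence read after 20 min as RLU.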
# [8] = molecular target: N-terminal Xaa-Pro-Lys N-methyltransferase 1 (Homo sapiens) (UniProt Q9BV86); assay: Confirmatory qHTS for Inhibitors of N-terminal methyltransferase 1 (NTMT1): MTaseGlo Assay (AID 1645874); further: nearly all actives have a fitted effect of over 65% in size; further: potency means the concentration at half of the fitted maximal effect;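 on activity change, negative = inhibition: luminescence from SAH made as NTMT1 methylates SPKRIA peptide using SAM; 0% = DMSO control and -100% = no-enzyme control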
# Sequence of N-terminal Xaa-Pro-Lys N-methyltransferase 1 (Homo sapiens) (Q9BV86 whole entry, looked up): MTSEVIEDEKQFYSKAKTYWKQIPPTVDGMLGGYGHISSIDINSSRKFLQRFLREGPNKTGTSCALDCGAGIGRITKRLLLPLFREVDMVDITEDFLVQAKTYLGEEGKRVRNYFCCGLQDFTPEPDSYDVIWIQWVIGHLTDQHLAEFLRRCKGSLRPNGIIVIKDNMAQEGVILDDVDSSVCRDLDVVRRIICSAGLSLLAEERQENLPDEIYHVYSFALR
# Outline: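 Enzyme mix (125 nM NTMT1, 100 uM SAM) + compound, 15 min RT; + 1 uM SPKRIA, 30 min RT, dark; MTase-Glo reagent 30 min, detection solution 30 min; luminescence. % inhibition vs no-enzyme/DMSO controls, 4-parameter Hill fit.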
# [9] = A High-Content qHTS Against Drug Library for the Identification of Small Molecules that Inhibit DYT1 Early Onset Primary Dystonia-Associated Cell Pathology (AID 1645839; calls by dose curve; further: potency means the concentration at half of the fitted maximal effect)
# Outline: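 Cells were seeded and left for 24 h, then dosed with compound alongside tetracycline induction of mutant EGFP-TorsinA. They were incubated for 48 h, fixed in 4% paraformaldehyde, permeabilized and imaged for mislocalization (%pathology) and cell count.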
smiles,measurement,setting,value
COc1ccc(OC)c(-c2nnc3ccc(-c4ccc(OC)c(O[C@@H]5CCOC5)c4)nn23)c1,Potency,[1],3.72 µM (active)
same,Potency,[2],2.95 µM (active)
CC(=O)Nc1nc(C)c(-c2ccc(Cl)c(S(=O)(=O)NCCO)c2)s1,Potency,[1],1.32 µM (active)
same,Potency,[2],1.32 µM (active)
O=C(c1cncc(Br)c1)N1CCC(N2CCCC2)CC1,Potency,[1],inactive
Nc1ncnc2c1c(-c1cnc3[nH]ccc3c1)nn2C1CCCC1,Potency,[3],inactive
same,Potency,[1],365 nM (active) and 417 nM (active)
same,Potency,[2],365 nM (active) and 417 nM (active)
same,activity,[4],-9.35%
same,"activity change, negative = inhibition",[5],0.397%
O=C(NCCS(=O)(=O)c1ccc(C(F)(F)F)cn1)c1ccc(Cl)cc1,Potency,[1],inactive
same,Potency,[2],inactive
Cc1cn(-c2cc(NC(=O)c3ccc(C)c(Nc4nccc(-c5cccnc5)n4)c3)cc(C(F)(F)F)c2)cn1,Potency,[1],8.2 µM (active) and 11.8 µM (active)
same,Potency,[2],5.8 µM (active) and 2.35 µM (active)
CN(C)c1nc(Cc2ccc(NC(=O)c3ccc4ccccc4c3)cc2)nc(Cl)c1CC(=O)O,Potency,[3],inactive
same,Potency,[1],inactive
same,Potency,[2],inactive
O=C(O)CCCc1c[nH]c2ccccc12,Potency,[1],inactive
same,Potency,[2],inactive
CC(=O)OCC(=O)[C@@]1(O)[C@H](C)C[C@H]2[C@@H]3C=C(C)C4=Cc5c(cnn5-c5ccccc5)C[C@]4(C)[C@@H]3[C@@H](O)C[C@@]21C,Potency,[6],inactive
same,Potency,[2],0.0132 µM (active)
COCCOc1ccc2c(c1)ncn2-c1ccc2cccc(N3CCC(N)CC3)c2n1,Potency,[6],inactive
same,Potency,[1],2.3 µM (active) and 2.09 µM (active)
same,Potency,[2],2.3 µM (active) and 2.35 µM (active)
same,activity,[4],-17.6%
same,Potency,[5],48.2 µM (active)
O=C(NC1CCNCC1)c1[nH]ncc1NC(=O)c1c(Cl)cccc1Cl,Potency,[1],0.662 µM (active)
same,Potency,[2],0.59 µM (active)
CN(C)CCCN=c1c2ccccc2n(C)c2[nH]c(=O)n(C)c(=O)c12,Potency,[1],13.2 µM (active)
same,Potency,[2],11.8 µM (active)
C1Cc2[nH]nc(-c3nn[nH]n3)c2C1,Potency,[3],inactive
same,Potency,[7],inactive
same,Potency,[1],inactive
same,Potency,[2],inactive
OCc1ccc(-c2ccc(-c3ccc(CO)s3)o2)s1,Potency,[8],inactive
same,Potency,[1],50.2 nM (active) and 934 nM (active)
same,Potency,[2],31.7 nM (active) and 1.32 µM (active)
O=C(c1ccc(Nc2nccc(-c3cc4ccccc4s3)n2)cc1)N1CCC(N2CCCC2)CC1,Potency,[6],inactive
same,Potency,[1],1.45 µM (active) and 1.66 µM (active)
same,activity,[4],-18.2%
same,"activity change, negative = inhibition",[5],-6.01%
Cc1c(C)n(Cc2ccc(-c3ccccc3C(=O)O)cc2)c2ccc(C(=O)N[C@@H](C)c3ccc([N+](=O)[O-])cc3)cc12,Potency,[7],15.1 µM (active)
same,activity,[4],-7.34%
same,"activity change, negative = inhibition",[5],-10.2%
CCc1cc2c(cc1N1CCC(N3CCOCC3)CC1)C(C)(C)c1[nH]c3cc(C#N)ccc3c1C2=O,Potency,[6],inactive
same,Potency,[2],1.42 µM (active)
CN(C1CCc2c(c3ccccc3n2CC(=O)O)C1)S(=O)(=O)c1ccc(F)cc1 (stereo unspecified),Potency,[3],inactive
same,Potency,[7],19 µM (active) and 13.5 µM (active)
same,Potency,[1],inactive
Fc1cc(-c2cccc3ncc(-c4cnn(C5CCNCC5)c4)nc23)cc(F)c1CN1CCOCC1,Potency,[8],39.8 µM (active)
Clc1cccc(-n2nnnc2NCc2ccccc2Oc2ccccn2)c1Cl,Potency,[3],5.35 µM (active)
same,Potency,[7],6.01 µM (active)
Cc1nc(Nc2n[nH]c3c2CN(C(=O)N[C@H](CN(C)C)c2ccccc2)C3(C)C)c2sccc2n1,Potency,[6],inactive
same,Potency,[1],10.3 nM (active) and 11.8 nM (active)
same,Potency,[2],16.3 nM (active) and 11.8 nM (active)
same,activity,[4],-6.29%
same,Potency,[5],0.0061 µM (active)
CC(C)c1ccccc1Cc1cc(C(=O)Nc2ccc(S(=O)(=O)c3ccccc3C(C)(C)C)cc2)c(O)c(O)c1O,Potency,[1],13.2 µM (active)
Nc1cccc(-c2cc3c(Oc4cccc(O)c4)ncnc3[nH]2)c1,Potency,[6],inactive
same,Potency,[1],1.15 µM (active) and 1.05 µM (active)
same,Potency,[2],1.15 µM (active) and 833 nM (active)
same,activity,[4],-47.2%
same,Potency,[5],30.4 µM (active)
COC(=O)C1=C(C)NC(C)=C(C(=O)OCCN2CCN(C(c3ccccc3)c3ccccc3)CC2)C1c1cccc([N+](=O)[O-])c1 (stereo unspecified),Potency,[9],8.91 µM (active)
same,Potency,[7],1.55 µM (active)
same,Potency,[2],9.34 µM (active)
CNC(=O)CN1CCC(Oc2cc3c(Nc4cccc(Cl)c4F)ncnc3cc2OC)CC1,Potency,[6],inactive
same,Potency,[1],16.3 µM (active) and 18.6 µM (active)
same,Potency,[2],18.6 µM (active)
same,activity,[4],-36%
same,Potency,[5],42.9 µM (active)
Cc1ccc(NC(=O)C2(c3ccc4c(c3)OC(F)(F)O4)CC2)nc1-c1cccc(C(=O)O)c1,Potency,[3],inactive
same,Potency,[1],inactive
CCCCCN(CCC12CC3CC(CC(C3)C1)C2)C(=O)NCCCc1ccncc1,Potency,[2],16.3 µM (active)
O=C(CCCCCCC(=O)Nc1ccc([C@H]2O[C@@H](CSc3nc(-c4ccccc4)c(-c4ccccc4)o3)C[C@@H](c3ccc(CO)cc3)O2)cc1)NO,Potency,[1],2.58 µM (active) and 4.28 µM (active)
CCn1nnc2c(N3CCOCC3)nc(-c3ccc(NC(=O)Nc4ccc(C(=O)N5CCN(C)CC5)cc4)cc3)nc21,Potency,[6],inactive
same,Potency,[1],18.3 nM (active) and 41.7 nM (active)
same,activity,[4],-6.26%
same,"activity change, negative = inhibition",[5],0%
CC[C@@H]1C(=O)N(C)c2cnc(Nc3ccc(C(=O)NC4CCN(C)CC4)cc3OC)nc2N1C1CCCC1,Potency,[6],inactive
same,Potency,[1],0.0372 µM (active)
same,Potency,[2],0.0372 µM (active)
same,activity,[4],-18.1%
same,Potency,[5],21.7 µM (active)
Cc1ccc(S(=O)(=O)Nc2cc(Cl)ccc2C(=O)Nc2nc(-c3ccccc3)cs2)cc1,Potency,[1],inactive
CCOC(=O)C1=C(C)NC2=C(C(=O)CC(C)(C)C2)C1c1ccc(-c2ccccc2)cc1 (stereo unspecified),Potency,[3],inactive
same,Potency,[7],2.68 µM (active)
N#Cc1c(O)c2c(-c3ccc(-c4ccccc4O)cc3)csc2[nH]c1=O,Potency,[1],inactive
same,Potency,[2],inactive
same,activity,[4],1.41%
same,"activity change, negative = inhibition",[5],0%
